# Assays:
# Test in all cases: SPOT peptide array binding signal intensity (averaged, normalized) (arbitrary units (background-subtracted, floor 0; scale differs between SH3 domains)); higher = stronger binding of the SH3 domain to the peptide
# AgAbp1 = molecular target: AgAbp1
# Description: (§1)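 GST-tagged SH3 domains from S. cerevisiae (Sc), A. gossypii (Ag), C. albicans (Ca) and S. pombe (Sp) were incubated at 10 ug/ml overnight at 4 C on cellulose SPOT membranes carrying 292 synthetic 15-mer peptides mined from the S. cerevisiae proteome (cysteines replaced by serines). Binding was detected with anti-GST antibody, HRP secondary and chemiluminescence, quantified with Genespotter, and reported as normalized spot intensities averaged over biological replicates.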
# AgBbc1 = molecular target: AgBbc1
# Description: as §1
# AgBem1-D1 = molecular target: AgBem1-D1
# Description: as §1
# AgBzz1-D1 = molecular target: AgBzz1-D1
# Description: as §1
# AgBzz1-D2 = molecular target: AgBzz1-D2
# Description: as §1
# AgCyk3 = molecular target: AgCyk3
# Description: as §1
# AgFus1 = molecular target: AgFus1
# Description: as §1
# AgHof1 = molecular target: AgHof1
# Description: as §1
# AgHse1 = molecular target: AgHse1
# Description: as §1
# AgLsb1 = molecular target: AgLsb1
# Description: as §1
# AgLsb4 = molecular target: AgLsb4
# Description: as §1
# AgMyo5 = molecular target: AgMyo5
# Description: as §1
# AgNbp2 = molecular target: AgNbp2
# Description: as §1
# AgRvs167 = molecular target: AgRvs167
# Description: as §1
# AgSho1 = molecular target: AgSho1
# Description: as §1
# AgSla1-D1-D2 = molecular target: AgSla1-D1-D2
# Description: as §1
# AgSla1-D3 = molecular target: AgSla1-D3
# Description: as §1
# CaAbp1-D1 = molecular target: CaAbp1-D1
# Description: as §1
# CaAbp1-D2 = molecular target: CaAbp1-D2
# Description: as §1
# CaBbc1 = molecular target: CaBbc1
# Description: as §1
# CaBem1-D1 = molecular target: CaBem1-D1
# Description: as §1
# CaBzz1-D1 = molecular target: CaBzz1-D1
# Description: as §1
# CaBzz1-D2 = molecular target: CaBzz1-D2
# Description: as §1
# CaCyk3 = molecular target: CaCyk3
# Description: as §1
# CaFus1 = molecular target: CaFus1
# Description: as §1
# CaHof1 = molecular target: CaHof1
# Description: as §1
# CaHse1 = molecular target: CaHse1
# Description: as §1
# CaLsb1 = molecular target: CaLsb1
# Description: as §1
# CaLsb4 = molecular target: CaLsb4
# Description: as §1
# CaMyo5 = molecular target: CaMyo5
# Description: as §1
# CaNbp2 = molecular target: CaNbp2
# Description: as §1
# CaRvs167 = molecular target: CaRvs167
# Description: as §1
# CaRvs167-3 = molecular target: CaRvs167-3
# Description: as §1
# CaSho1 = molecular target: CaSho1
# Description: as §1
# CaSla1-D1-D2 = molecular target: CaSla1-D1-D2
# Description: as §1
# CaSla1-D3 = molecular target: CaSla1-D3
# Description: as §1
# ScAbp1 = molecular target: ScAbp1
# Description: as §1
# ScBbc1 = molecular target: ScBbc1
# Description: as §1
# ScBem1-D1 = molecular target: ScBem1-D1
# Description: as §1
# ScBzz1-D1 = molecular target: ScBzz1-D1
# Description: as §1
# ScBzz1-D2 = molecular target: ScBzz1-D2
# Description: as §1
# ScCyk3 = molecular target: ScCyk3
# Description: as §1
# ScFus1 = molecular target: ScFus1
# Description: as §1
# ScHof1 = molecular target: ScHof1
# Description: as §1
# ScHse1 = molecular target: ScHse1
# Description: as §1
# ScLsb1 = molecular target: ScLsb1
# Description: as §1
# ScLsb2 = molecular target: ScLsb2
# Description: as §1
# ScLsb3 = molecular target: ScLsb3
# Description: as §1
# ScLsb4 = molecular target: ScLsb4
# Description: as §1
# ScMyo3 = molecular target: ScMyo3
# Description: as §1
# ScMyo5 = molecular target: ScMyo5
# Description: as §1
# ScNbp2 = molecular target: ScNbp2
# Description: as §1
# ScPex13 = molecular target: ScPex13
# Description: as §1
# ScRvs167 = molecular target: ScRvs167
# Description: as §1
# ScSho1 = molecular target: ScSho1
# Description: as §1
# ScSla1-D1-D2 = molecular target: ScSla1-D1-D2
# Description: as §1
# ScSla1-D3 = molecular target: ScSla1-D3
# Description: as §1
# SpAbp1-D1 = molecular target: SpAbp1-D1
# Description: as §1
# SpBbc1 = molecular target: SpBbc1
# Description: as §1
# SpBzz1-D1 = molecular target: SpBzz1-D1
# Description: as §1
# SpBzz1-D2 = molecular target: SpBzz1-D2
# Description: as §1
# SpCyk3 = molecular target: SpCyk3
# Description: as §1
# SpHof1 = molecular target: SpHof1
# Description: as §1
# SpHof1-2 = molecular target: SpHof1-2
# Description: as §1
# SpHof1-3 = molecular target: SpHof1-3
# Description: as §1
# SpHse1 = molecular target: SpHse1
# Description: as §1
# SpLsb1 = molecular target: SpLsb1
# Description: as §1
# SpLsb4 = molecular target: SpLsb4
# Description: as §1
# SpMyo1 = molecular target: SpMyo1
# Description: as §1
# SpNbp2 = molecular target: SpNbp2
# Description: as §1
# SpPex13 = molecular target: SpPex13
# Description: as §1
# SpRvs167 = molecular target: SpRvs167
# Description: as §1
# SpSla1-D1-D2 = molecular target: SpSla1-D1-D2
# Description: as §1
# SpSla1-D3 = molecular target: SpSla1-D3
# Description: as §1
binder,measurement,setting,value
RRRDFGAPANKRPRR,SPOT peptide array binding signal intensity,AgAbp1,45
same,SPOT peptide array binding signal intensity,AgBbc1,223
same,SPOT peptide array binding signal intensity,AgBem1-D1,179
same,SPOT peptide array binding signal intensity,AgBzz1-D1,60
same,SPOT peptide array binding signal intensity,AgBzz1-D2,18
same,SPOT peptide array binding signal intensity,AgCyk3,5
same,SPOT peptide array binding signal intensity,AgFus1,374
same,SPOT peptide array binding signal intensity,AgHof1,57.5
same,SPOT peptide array binding signal intensity,AgHse1,156
same,SPOT peptide array binding signal intensity,AgLsb1,0.75
same,SPOT peptide array binding signal intensity,AgLsb4,56.5
same,SPOT peptide array binding signal intensity,AgMyo5,0.5
same,SPOT peptide array binding signal intensity,AgNbp2,39
same,SPOT peptide array binding signal intensity,AgRvs167,6
same,SPOT peptide array binding signal intensity,AgSho1,10
same,SPOT peptide array binding signal intensity,AgSla1-D1-D2,27.5
same,SPOT peptide array binding signal intensity,AgSla1-D3,4.75
same,SPOT peptide array binding signal intensity,CaAbp1-D1,106
same,SPOT peptide array binding signal intensity,CaAbp1-D2,126
same,SPOT peptide array binding signal intensity,CaBbc1,546
same,SPOT peptide array binding signal intensity,CaBem1-D1,52.5
same,SPOT peptide array binding signal intensity,CaBzz1-D1,116
same,SPOT peptide array binding signal intensity,CaBzz1-D2,124
same,SPOT peptide array binding signal intensity,CaCyk3,17
same,SPOT peptide array binding signal intensity,CaFus1,241
same,SPOT peptide array binding signal intensity,CaHof1,0.5
same,SPOT peptide array binding signal intensity,CaHse1,2.25
same,SPOT peptide array binding signal intensity,CaLsb1,≤ 0
same,SPOT peptide array binding signal intensity,CaLsb4,67.5
same,SPOT peptide array binding signal intensity,CaMyo5,2.25
same,SPOT peptide array binding signal intensity,CaNbp2,138
same,SPOT peptide array binding signal intensity,CaRvs167,16
same,SPOT peptide array binding signal intensity,CaRvs167-3,4.5
same,SPOT peptide array binding signal intensity,CaSho1,116
same,SPOT peptide array binding signal intensity,CaSla1-D1-D2,66
same,SPOT peptide array binding signal intensity,CaSla1-D3,4.75
same,SPOT peptide array binding signal intensity,ScAbp1,79
same,SPOT peptide array binding signal intensity,ScBbc1,65
same,SPOT peptide array binding signal intensity,ScBem1-D1,94
same,SPOT peptide array binding signal intensity,ScBzz1-D1,32
same,SPOT peptide array binding signal intensity,ScBzz1-D2,29
same,SPOT peptide array binding signal intensity,ScCyk3,100
same,SPOT peptide array binding signal intensity,ScFus1,163
same,SPOT peptide array binding signal intensity,ScHof1,2
same,SPOT peptide array binding signal intensity,ScHse1,584
same,SPOT peptide array binding signal intensity,ScLsb1,4.5
same,SPOT peptide array binding signal intensity,ScLsb2,1.5
same,SPOT peptide array binding signal intensity,ScLsb3,810
same,SPOT peptide array binding signal intensity,ScLsb4,15.5
same,SPOT peptide array binding signal intensity,ScMyo3,9
same,SPOT peptide array binding signal intensity,ScMyo5,11
same,SPOT peptide array binding signal intensity,ScNbp2,76.5
same,SPOT peptide array binding signal intensity,ScPex13,8.25
same,SPOT peptide array binding signal intensity,ScRvs167,31.8
same,SPOT peptide array binding signal intensity,ScSho1,688
same,SPOT peptide array binding signal intensity,ScSla1-D1-D2,611
same,SPOT peptide array binding signal intensity,ScSla1-D3,25
same,SPOT peptide array binding signal intensity,SpAbp1-D1,30.5
same,SPOT peptide array binding signal intensity,SpBbc1,18
same,SPOT peptide array binding signal intensity,SpBzz1-D1,225
same,SPOT peptide array binding signal intensity,SpBzz1-D2,≤ 0
same,SPOT peptide array binding signal intensity,SpCyk3,4
same,SPOT peptide array binding signal intensity,SpHof1,367
same,SPOT peptide array binding signal intensity,SpHof1-2,21.5
same,SPOT peptide array binding signal intensity,SpHof1-3,342
same,SPOT peptide array binding signal intensity,SpHse1,108
same,SPOT peptide array binding signal intensity,SpLsb1,1.5
same,SPOT peptide array binding signal intensity,SpLsb4,406
same,SPOT peptide array binding signal intensity,SpMyo1,19
same,SPOT peptide array binding signal intensity,SpNbp2,42
same,SPOT peptide array binding signal intensity,SpPex13,15
same,SPOT peptide array binding signal intensity,SpRvs167,12.2
same,SPOT peptide array binding signal intensity,SpSla1-D1-D2,≤ 0
same,SPOT peptide array binding signal intensity,SpSla1-D3,8
KRKRFNLLLPKPYLT,SPOT peptide array binding signal intensity,SpBzz1-D2,≤ 0
same,SPOT peptide array binding signal intensity,SpCyk3,4
same,SPOT peptide array binding signal intensity,SpHof1,136
same,SPOT peptide array binding signal intensity,SpHof1-2,32.5
same,SPOT peptide array binding signal intensity,SpHof1-3,403
same,SPOT peptide array binding signal intensity,SpHse1,366
same,SPOT peptide array binding signal intensity,SpLsb1,3.75
same,SPOT peptide array binding signal intensity,SpLsb4,47
same,SPOT peptide array binding signal intensity,SpMyo1,2.5
same,SPOT peptide array binding signal intensity,SpNbp2,492
same,SPOT peptide array binding signal intensity,SpPex13,8.5
same,SPOT peptide array binding signal intensity,SpRvs167,12.7
same,SPOT peptide array binding signal intensity,SpSla1-D1-D2,3
same,SPOT peptide array binding signal intensity,SpSla1-D3,16.5
